Calls of active or inactive are those of the source. Entries that show only a call come without a potency. Calls follow the shape of the full dose curve.
Test: G protein-coupled receptor (GPCR) small molecule agonists, calcium flux assay: HEK293 wild type cell line counter screen (AID 1920065)
Settings: HEK293 WT calcium flux, fluorescence, agonist mode; series mostly up to 57.6 µM
Text: U.S. Tox21 Program National Center for Advancing Translational Sciences [NCATS] Division of Preclinical Innovation [DPI] U.S. Environmental Protection Agency [EPA] National Institutes of Environmental Health Sciences [NIEHS] National Toxicology Program [NTP] U.S. Food and Drug Administration [FDA] Assay overview: The increased intracellular calcium release that occurred upon G protein-coupled receptor (GPCR) activation led to the frequent use of calcium flux assays to detect GPCR activation. For the purpose of studying and screening compounds that may activate GPCR, receptor-overexpressing models were typically generated using Hek293 wild-type (WT) cells. In order to eliminate the compounds that may have induced calcium release for non-specific activation, a counter-assay utilizing calcium flux on Hek293 WT cells was performed. The data were formulated in order to serve as a control for any calcium flux detection utilizing Hek293 cells with either GPCR overexpression or gene modification. The procurement of Hek293 WT cells from ATCC. Fluorescence intensity can be utilized to determine the activation of the compound in a calcium flux assay. As a counter control, this cell line was utilized to screen the Tox21 10K compound library.
Assay Protocol Summary: Hek293 cells were dispensed at 1500cells/4uL/well in 1536-well black wall/clear bottom plates using a multidrop dispenser. After the assay plates were incubated at a 37 C/5% CO2 incubator for 18 hours, 4 uL of Calcium Dye Solution was added to each well. The plates were incubated at 37 C for 1 hour. For agonist mode, 23 nL of compounds dissolved in DMSO, positive control (ATP) or DMSO only was transferred to the assay plate by a pin tool station. The fluorescence intensity in the plates was measured using FDSS 7000EX kinetic plate reader with a filter set of Ex/Em=480/540 for 3 min at 1 sec intervals. Each test compound was measured at 15 concentrations and in triplicates.

Structure (SMILES) | Potency | activation
CCCCCCCCCCCC(=O)OCC(O)CO (stereo not given) | inactive | 
CC(CO)(CO)[N+](=O)[O-] | inactive | 
CCOC(=O)OC(C)OC(=O)[C@@H]1N2C(=O)[C@@H](NC(=O)[C@H](N)c3ccccc3)[C@H]2SC1(C)C (stereo not given in full) | inactive | 
Nc1ccc(/C=C/c2ccc(N)cc2S(=O)(=O)O)c(S(=O)(=O)O)c1 |  | -1.11% [at 0.217 µM] (inactive)
CC/C=C\CC/C=C/CO | inactive | 
CCCCCCCCCCC1CO1 (stereo not given) | inactive | 
CC(C)C(=O)OCCc1ccccc1 | inactive | 
N#Cc1ccccc1O | inactive | 
O=C(N/N=C/c1ccc([N+](=O)[O-])o1)c1ccc(O)cc1 | inactive | 
Cc1nccn1-c1ccc(Sc2cccc(C3(C(N)=O)CCOCC3)c2)cc1 | inactive | 
O=C1c2ccccc2C(=O)N1SC1CCCCC1 | inactive | 
CCCCCC=CCC=CCCCCCCCC(=O)OCC | inactive | 
CC1(C)[C@@H](O)CC[C@]2(C)[C@H]3C(=O)C=C4[C@@H]5C[C@@](C)(C(=O)O)CC[C@]5(C)CC[C@@]4(C)[C@]3(C)CC[C@@H]12 | inactive | 
S=C([S-])NCCNC(=S)[S-].[Mn+2] | inactive | 
CNC(=O)C(c1ccccc1)c1ccccc1 | inactive | 
CC(=O)c1ccc(C)cc1 | inactive | 
CC(C)n1c(/C=C/[C@@H](O)C[C@@H](O)CC(=O)O)c(-c2ccc(F)cc2)c2ccccc21 | inactive | 
COc1nc(C)nc(Cl)c1NC1=NCCN1 | inactive | 
CN(C)CCOC(c1ccccc1)c1ccccc1 | inactive | 
Cc1cc2c(C(C)C)c(O)c(O)c(C=O)c2c(O)c1-c1c(C)cc2c(C(C)C)c(O)c(O)c(C=O)c2c1O | inactive | 

Structure (SMILES) | Potency | activation
C/C(=C(/OCCOc1ccc(Cl)cc1)c1ccc(Cl)cc1Cl)n1ccnc1 | inactive | 
CCC(C)(C)C1CCC(O)CC1 (stereo not given) | inactive | 
CCN(CC)CCCC(C)Nc1c2ccc(Cl)cc2nc2ccc(OC)cc12 (stereo not given) | inactive | 
CCCCCCOc1ccc(O)cc1 | inactive | 
CCc1c(C)cc(N)c(CC)c1N | inactive | 
Cc1cc(C(C#N)c2ccc(Cl)cc2)c(Cl)cc1NC(=O)c1cc(I)cc(I)c1O (stereo not given) | inactive | 
CC(C(=O)O)c1ccc2c(c1)[nH]c1ccc(Cl)cc12 (stereo not given) | inactive | 
CCCCC1C(=O)N(c2ccccc2)N(c2ccc(O)cc2)C1=O (stereo not given) | inactive | 
Cc1nn(C)c(Oc2ccccc2)c1/C=N/OCc1ccc(C(=O)OC(C)(C)C)cc1 | inactive | 
COc1ccc(-c2nc3ccc(C4=NNC(=O)CC4C)cc3[nH]2)cc1 (stereo not given) | inactive | 
CC1(C)C(=O)N(Cl)C(=O)N1Br | inactive | 
Cc1nc2c([nH]1)c(=O)n(C)c(=O)n2Cc1ccco1 | inactive | 
CC(=O)Nc1ccc(OC(=O)c2ccccc2OC(C)=O)cc1 | inactive | 
CCN(CC)CCNC(=O)COc1ccc(OC)cc1 | inactive | 
C=C(C)C1CC=C(C)C(=O)C1 (stereo not given) | inactive | 
CC/C(C)=N\O[Si](C)(O/N=C(\C)CC)O/N=C(\C)CC | inactive | 
O=S1(=O)N=C(O)c2ccccc21 | inactive | 
CC1=CC(=O)/C(=C(/C)O)C(=O)O1 | inactive | 
O=[N+]([O-])c1cccc(Cl)c1Cl | inactive | 
C=C(C)[C@@H]1CC=C(C)C(=O)C1 | inactive | 
